PubChem BioAssay AID1508608 (The Scripps Research Institute Molecular Screening Center, 2020)
The whole screen tested about 2,300 compounds, of which about 20 (0.9%) were called active. Only a selection was taken, and actives are over-represented in it overall. Unmarked numbers belong to inactive results.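 Rule for the calls: active = mean activation across replicates above 26.72%, the hit cutoff set for this confirmation screen; inactive = the rest.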

Target: G-protein coupled receptor 151 (Homo sapiens) (UniProt Q8TDV0)
Experiment: GPR151 activators, triplicate retest, confirmation, cell-based, PathHunter beta-arrestin, luminescence, set 2 (AID 1508608);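 note: 0% = plate median of compound wells and 100% = EA reagent high control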
Settings: GPR151 PathHunter beta-arrestin cells, 90 min, at 11.2 µM, active compounds read high, 100% = signal from added EA reagent

Chain of G-protein coupled receptor 151 (Homo sapiens) (Q8TDV0 whole entry, looked up): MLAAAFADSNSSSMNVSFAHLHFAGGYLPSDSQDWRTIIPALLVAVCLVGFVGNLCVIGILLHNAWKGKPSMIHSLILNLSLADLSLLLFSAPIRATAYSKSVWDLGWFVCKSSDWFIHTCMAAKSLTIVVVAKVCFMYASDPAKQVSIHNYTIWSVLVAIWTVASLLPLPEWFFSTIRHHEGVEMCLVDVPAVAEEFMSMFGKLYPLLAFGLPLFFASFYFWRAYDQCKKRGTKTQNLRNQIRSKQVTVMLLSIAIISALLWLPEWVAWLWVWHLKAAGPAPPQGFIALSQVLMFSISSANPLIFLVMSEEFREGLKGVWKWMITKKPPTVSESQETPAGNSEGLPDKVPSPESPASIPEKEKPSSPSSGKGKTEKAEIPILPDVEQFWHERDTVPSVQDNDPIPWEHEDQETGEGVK

SMILES	activation
CN1CCN(C(CNS(=O)(=O)c2ccccc2)c2cccnc2)CC1 (configuration not stated)	-1.58%
CC1CC(C)CN(C(=O)c2ccc(NCc3cccs3)c(S(=O)(=O)Nc3cc(F)ccc3F)c2)C1 (configuration not stated)	3.31%
Nc1nc(NC(=O)c2ccccc2)nn1-c1ccccc1	-4.73%
CCCCc1ccc(C(=O)N/C(=C\c2ccc(C)cc2)C(=O)Nc2ccc([N+](=O)[O-])cc2)cc1	-6.88%
COc1ccc(CCN2C(=O)c3ccc(Oc4ccc(Nc5ncnc6ccccc56)cc4)cc3C2=O)cc1OC	40.5% (active)
O=C(Nc1ncc(C(O)(C(F)(F)F)C(F)(F)F)s1)c1ccccc1Cl	-4.3%
COc1ccc(-c2nc(Nc3ccc(C)c(Cl)c3)c3ccccc3n2)cc1OC	12.1%
COc1cc(Nc2ccnc(Nc3ccc(N4CCOCC4)cc3)n2)cc(OC)c1OC	4.44%
CC[C@@H](C(=O)C(C)[C@@H](O)[C@H](C)CCc1ccc(C)c(O)c1C(=O)O)C1OC(CC)(C2CC[C@](O)(CC)[C@H](C)O2)C[C@@H]1C (some centres not stated)	83.1% (active)
CC1=C(C(=O)NCCN2Cc3ccccc3OC(c3ccccc3F)C2)OCCO1 (configuration not stated)	2.76%
Cc1ccc(COc2cccc3c2CCN(C)C3=O)cc1	-4.68%
CC1CCCCC1NS(=O)(=O)c1ccc2c(c1)CCN2C(=O)C1CC1 (configuration not stated)	-8.17%
COc1ccc(/C=N/NC(=O)COc2c(OC)cc([N+](=O)[O-])cc2[N+](=O)[O-])c(O)c1	-9.14%
O=C(Nc1ccc(F)cc1)N1CCN(c2ccc3nnc(-c4ccc(F)cc4)n3n2)CC1	-0.4%
CCOC(=O)c1cnc2ccc(OCC)cc2c1Nc1ccccc1OC	0.37%
CC(=O)c1cccc(NC(=O)Oc2ccccc2)c1	2.16%
CCc1ccccc1NC(=S)N(CCc1ccc(OC)c(OC)c1)Cc1cccnc1	12%
COc1ccc2c(c1)N(C)/C(=c1/s/c(=c3/sc4nc5ccccc5n4c3=O)n(C)c1=O)S2	5.91%
Cc1cccc(C2c3[nH]c4ccccc4c3CCN2C(=O)CCN2CCCCO2)n1 (configuration not stated)	2.25%
CN(C)c1ccc(CNCCC2CCOC(C)(C)C2)cc1 (configuration not stated)	0.83%
COC(=O)c1c(NC(=O)COc2cccc(C(F)(F)F)c2)sc2c1CCCC2	-0.94%
COc1ccc(OC)c(S(=O)(=O)NCCc2csc(-c3cccnc3)n2)c1	-1.44%

SMILES	activation
O=C1NC(=O)C(=Cc2ccc(-c3ccc(O)c([N+](=O)[O-])c3)o2)C(=O)N1	-2.55%
Cc1cccc(N(CCCN2C(=O)c3cccc4cccc(c34)C2=O)C(=O)c2cccs2)c1	2.61%
COc1ccc(CCNC(=O)Cn2ncn3cccc3c2=O)cc1OC	3.19%
CCOC(=O)C1=C(C)N=c2s/c(=C\c3cc([N+](=O)[O-])ccc3N3CCOCC3)c(=O)n2C1c1ccc(OC)c(OC)c1 (configuration not stated)	0.23%
C=C(CC(NP(=O)(OCC)OCC)(C(=O)OC)C(F)(F)F)c1ccccc1 (configuration not stated)	1.36%
CC(=O)c1c(C)[nH]c(C(=O)N2CCCC(C)C2)c1C (configuration not stated)	-1.56%
CC(C)C[C@H]1NC(=O)[C@H]2CN(C(=O)c3cccc(Cl)c3)CCN2C1=O	-3.06%
Cc1cc2c(cc1S(=O)(=O)N1CCN(C3CCCCC3)CC1)OCC(=O)N2	-3.55%
CCOC(=O)c1cnc2c(OC)cccc2c1NC1CCCCCC1	18.4%
COC(=O)c1cc(Nc2ncnc3c2cnn3-c2ccc(Cl)cc2)cc(C(=O)OC)c1	5.3%
N/C(=N\c1nc(=O)c2ccccc2s1)NC(=O)c1cccc(Br)c1	0.6%
CCCN(C(=O)Cc1nc(-c2ccc(OC)cc2)no1)c1ccccc1C	-0.07%
O=C(CSc1nnc(Cc2cc(=O)[nH]c(=O)[nH]2)n1-c1ccccc1)NC1CCCC1	2.56%
O=C(Cn1ncc2c(=O)oc3ccccc3c21)Nc1nc2ccccc2s1	-0.55%
Cc1ccc(C2=N/C(=C\c3cccc(C(F)(F)F)c3)C(=O)O2)cc1[N+](=O)[O-]	3.7%
O=S(=O)(c1ccc(-c2csc(=Nc3cccc(Cl)c3)n2CCCO)cc1)N1CCCCC1	14.5%
CCC1Oc2ccccc2N(CC(=O)NC2CCCCCC2)C1=O (configuration not stated)	-3.51%
Cc1ccc([N+](=O)[O-])cc1NC(=O)C1C2/C=C\CCCCC21 (configuration not stated)	0.67%
CC(=O)NN1C(=O)c2ccc(Oc3ccc4c(c3)C(=O)N(NC(C)=O)C4=O)cc2C1=O	1.35%
CCOc1ccc(-c2ccc(/C=C3/C(=N)N4C=C(C)SC4=NC3=O)o2)c([N+](=O)[O-])c1	-0.37%
COc1ccc(CCn2c(-c3ccc(Cl)cc3)csc2=Nc2ccc(F)cc2)cc1OC	2.13%
Cc1ccc(CN2CCN(Cc3ccc4cc(F)ccc4n3)CC2CCO)o1 (configuration not stated)	4.51%

SMILES	activation
O=C(NCCc1nnc2n1CCN(Cc1ccccc1-c1ccco1)CC2)C1CCCO1 (configuration not stated)	-0.22%
CCOc1ccc(NC(=O)CN2CCN(CC(=O)Nc3ccc(N(C)C)cc3)CC2)cc1	-2.91%
Nc1ccccc1-c1nnn(CC(=O)Nc2ccc(Cl)cc2)n1	-3.19%
CCCCOC(=O)N1CCOCCOCCN(C(=O)OCCCC)CCOCCOCC1	-4.43%
Cc1cccc(NCC(=O)N/N=C/c2ccccc2O)c1	-1.08%
CN1CCN(c2cc(-c3cn[nH]c3)ccc2NC(=O)Cc2cccc(Cl)c2)CC1	35.5% (active)
O=C(CCC(=O)Nc1cc(C(F)(F)F)ccc1Cl)N/N=C\c1ccccc1O	-2.79%
O=C(Nc1cc(Cl)ccc1Cl)c1ccccc1O	26.9% (active)
O/N=C(\C=N\O)C12CC3CC(CC(C3)C1)C2	-1.69%
COc1ccc(/C=C\C23N(Cc4ccccc4)C(=O)CN2c2ccccc2C3(C)C)cc1 (configuration not stated)	-0.33%
O=C(Cn1c(=O)n(Cc2ccccc2Cl)c(=O)c2cccnc21)Nc1ccc(F)cc1	-1.3%
CCCn1c(=O)c2c(nc3n2CC(C)CN3c2cccc(Cl)c2)n(C)c1=O (configuration not stated)	3.55%
S=c1[nH]nc(OCc2ccc(Cl)cc2Cl)n1-c1ccccc1	-1.15%
O=C(CSc1nc(-c2ccccc2)cn1-c1ccccc1)Nc1ccccc1Cl	6.36%
CCCOC(=O)CSC1=C(C#N)C(c2ccco2)C(C(=O)Nc2ccc(Cl)cc2)=C(C)N1 (configuration not stated)	-4.25%
CSc1ncc(Cl)c(C(=O)Nc2nc3ccc(S(C)(=O)=O)cc3s2)n1	-3.08%
COC(=O)C1(C(F)(F)F)N=C2C=C(C)C=CN2C(c2ccc(C)cc2)=N1 (configuration not stated)	3.12%
Cc1ccc(Cl)cc1Nc1cc(N2CCOCC2)c2nonc2c1[N+](=O)[O-]	3.43%
Cc1ccccc1OCC(=O)Nc1ccc(N2C(=O)c3ccc([N+](=O)[O-])cc3C2=O)cc1	6.85%
O=C1OC(c2ccc(Br)cc2)=N/C1=C\c1ccc(Br)cc1	0.61%
COc1ccc(C2C3=C(CCCC3=O)Nc3nc(SC)nn32)c(OC)c1 (configuration not stated)	1.74%
CCCCOC(=O)c1ccc(N2C(=O)c3cccc([N+](=O)[O-])c3C2=O)cc1	-3.4%

SMILES	activation
Cc1ccc(-c2cc(=O)c3cc(Cl)ccc3o2)cc1	-6.67%
Clc1nc(NCc2ccccc2)c2ncn(-c3ccccc3)c2n1	-0.22%
O=C(c1ccccc1)c1cc2cc(Cl)ccc2oc1=O	1.99%
CC1C(=O)Nc2ccc(S(=O)(=O)Nc3ccc(F)c(Cl)c3)cc2NC1=O (configuration not stated)	4.91%
O=C(NCC1CCC2(CCN(C(=O)Cc3cccc(F)c3)CC2)O1)c1ccccc1F (configuration not stated)	0.36%
CCN(CC(=O)N1CCCCC1)S(=O)(=O)c1ccc(Cl)cc1	-5.3%
CC(=O)Nc1ccc(NC(=O)c2sc3ccccc3c2Cl)cc1	1%
COc1ccccc1C1SC(NC(C)=O)=NN1C(C)=O (configuration not stated)	4.02%
CCC(C)NC(=O)C1CCN(S(=O)(=O)N2CCOCC2)CC1 (configuration not stated)	7.37%
CCC(C)NC(=O)c1cc2c(=O)oc3ccccc3c2s1 (configuration not stated)	1.06%
Cc1ccc(S(=O)(=O)c2cc3cc([N+](=O)[O-])ccc3oc2=O)cc1C	-3.29%
COC(=O)Cn1c(CN2CCOCC2)nc2c1c(=O)n(C)c(=O)n2C	-2.55%
COc1cc(C2=N/C(=C\c3cccc(F)c3)C(=O)O2)cc(OC)c1OC	0.44%
CCN(CC)CCNC1=CC(=O)OC12CCCCC2	-1.78%
O=C(NCCCN1CCOCC1)/C(=C/c1ccc(-c2cccc(C(F)(F)F)c2)o1)NC(=O)c1ccc(Cl)cc1	23.3%
CCOc1ccc(NC(=O)/C(C#N)=C/c2c[nH]c3ccccc23)cc1	1.37%
CN1CCN(C(=O)c2cc3c(=O)[nH]c4ccccc4c3s2)CC1	-2.02%
CC(C)[C@@H]1NC(=O)[C@@H]2C[C@H](NCc3cn(C)nc3-c3ccccc3)CN2C1=O	-1.25%
Cc1ccc(-c2[nH]c(=S)[nH]c(=O)c2C#N)cc1	-2.95%
COc1cccc(Nc2nc(Nc3cc(C)ccc3C)nc(N3CCOCC3)n2)c1	8.14%
O=C(CCCn1c2ccccc2c(=O)c2ccccc21)Nc1cccc(Cl)c1	6.83%
